Laboratory results reported in paper PMC5540273 (PLoS ONE, 2017).

Assays:
Details in all cases: concentration: 1 μM, replicates: in singlicate; n = 1
[1] = test system: CAMK1
[2] = test system: CAMK2A
[3] = test system: CAMK2B
[4] = test system: CAMK2D
[5] = test system: CAMK2G
[6] = test system: CAMK4
[7] = test system: CAMKK1
[8] = test system: CAMKK2
[9] = test system: CASK
[10] = test system: T1, CDC2L1
T1 construct: gene CDK11B

[11] = test system: CDC2L2
[12] = test system: T2, CDC2L5
T2 construct: gene CDK13

[13] = test system: T3, CDK11
T3 construct: gene CDK19

[14] = test system: CDK2
[15] = test system: CDK3
[16] = test system: CDK4-cyclinD1
[17] = test system: CDK4-cyclinD3
[18] = test system: CDK4
[19] = test system: CDK5
[20] = test system: CDK7
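Note: KINOMEscan kinase panel screen.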

| Structure (SMILES) | %Inh [1] [%] | %Inh [2] [%] | %Inh [3] [%] | %Inh [4] [%] | %Inh [5] [%] | %Inh [6] [%] | %Inh [7] [%] | %Inh [8] [%] | %Inh [9] [%] | %Inh [10] [%] | %Inh [11] [%] | %Inh [12] [%] | %Inh [13] [%] | %Inh [14] [%] | %Inh [15] [%] | %Inh [16] [%] | %Inh [17] [%] | %Inh [18] [%] | %Inh [19] [%] | %Inh [20] [%] |
| --- | --- | --- | --- | --- | --- | --- | --- | --- | --- | --- | --- | --- | --- | --- | --- | --- | --- | --- | --- | --- |
| Nc1n[nH]c2cnc(-c3ccccc3)cc12 [SB-642124] | 5 | 0 | 13 | 17 | 22 | 0 | 1 | 0 | 26 | 0 | 0 | 0 | 0 | 0 | 9 | 23 | 47 | 27 | 0 | 22 |
| c1ccc(Oc2ccc(Nc3ccnc4cc(-c5ccc(CNCCN6CCOCC6)o5)ccc34)cc2)nc1 [GW567145] | 26 | 0 | 0 | 0 | 1 | 0 | 0 | 0 | 0 | 0 | 5 | 0 | 1 | 0 | 0 | 38 | 0 | 1 | 0 | 8 |
| COc1cc(Nc2ncc3c(C)nc(-c4cc5ccccc5[nH]4)n3n2)cc(OC)c1OC [GW869516] | 19 | 1 | 8 | 6 | 1 | 0 | 13 | 9 | 0 | 5 | 8 | 0 | 1 | 0 | 31 | 22 | 0 | 0 | 0 | 0 |
| COC(=O)Nc1nc2cc(Oc3ccc(NC(=O)Nc4cc(C(F)(F)F)ccc4F)cn3)ccc2[nH]1.Cl.Cl [GW681170] | 17 | 0 | 0 | 42 | 57 | 0 | 49 | 59 | 0 | 0 | 18 | 69 | 98.1 | 16 | 7 | 7 | 0 | 50 | 0 | 94.1 |
| O=C(Nc1cccc(-c2nn3ccccc3c2-c2ccnc(Nc3cccc(F)c3)n2)c1)c1c(F)ccc(F)c1Cl [GSK357952] | 12 | 0 | 0 | 0 | 0 | 13 | 0 | 0 | 4 | 0 | 0 | 0 | 0 | 0 | 1 | 0 | 0 | 53 | 0 | 0 |
| COc1cccc(-c2ccc3c(NC(=O)C4CC4)n[nH]c3n2)c1 [SB-710903] | 0 | 100 | 100 | 8 | 9 | 0 | 6 | 7 | 23 | 0 | 1 | 0 | 0 | 33 | 41 | 61 | 15 | 52 | 0 | 0 |
| Cl.Cl.NCC(NCc1ccc(-c2ccnc3[nH]ccc23)s1)c1ccccc1 (stereo not shown) [GSK1321565] | 10 | 0 | 0 | 13 | 19 | 0 | 0 | 9 | 0 | 0 | 23 | 0 | 2 | 0 | 0 | 5 | 0 | 50 | 0 | 65 |
| NCCCC(NC(=O)c1cc(Br)c(-c2ccnc3[nH]ccc23)s1)c1ccccc1.O=C(O)C(F)(F)F.O=C(O)C(F)(F)F (stereo not shown) [GSK1287544] | 13 | 0 | 0 | 0 | 10 | 0 | 30 | 8 | 0 | 0 | 0 | 0 | 45 | 0 | 10 | 0 | 2 | 5 | 6 | 4 |
| CNC(=O)c1ccccc1Nc1nc(Nc2ccc(N3CCOCC3)cc2)ncc1Cl.Cl [GSK1576028] | 77 | 25 | 14 | 22 | 49 | 0 | 93.2 | 95 | 71 | 16 | 20 | 0 | 0 | 39 | 31 | 47 | 45 | 28 | 29 | 96.6 |
| Cc1cccc(Nc2nc(N[C@H]3CCNC3)ncc2C(N)=O)c1.Cl [GSK2197149] | 41 | 0 | 0 | 6 | 18 | 0 | 2 | 17 | 0 | 73 | 74 | 0 | 0 | 0 | 0 | 0 | 1 | 0 | 0 | 52 |
| COC(=O)Nc1nc2ccc(Oc3ccc(NC(=O)Nc4cc(C(F)(F)F)ccc4F)cc3)cc2n1C.Cl [GW692089] | 0 | 0 | 0 | 0 | 3 | 0 | 4 | 0 | 1 | 0 | 10 | 0 | 43 | 0 | 0 | 46 | 0 | 26 | 0 | 69 |
| c1ccc(-c2n[nH]cc2Nc2ccnc3ccccc23)nc1 [GW694077] | 20 | 21 | 17 | 19 | 23 | 0 | 13 | 28 | 33 | 0 | 6 | 0 | 6 | 0 | 7 | 58 | 46 | 37 | 0 | 47 |
| Oc1cc(Nc2ccnc3cc(I)ccc23)ccc1F [GW552771] | 19 | 0 | 0 | 0 | 0 | 0 | 8 | 0 | 18 | 0 | 0 | 0 | 10 | 0 | 0 | 11 | 0 | 0 | 0 | 0 |
| c1ccc(-c2cnc3nccnn23)cc1 [AH20685] | 0 | 0 | 0 | 0 | 0 | 0 | 1 | 0 | 4 | 0 | 18 | 0 | 0 | 0 | 2 | 0 | 0 | 0 | 0 | 0 |
| Cn1cc(-c2ccc3c(c2)CCN3C(=O)Cc2cccc(Cl)c2)c2c(N)ncnc21 [GSK2606590] | 26 | 0 | 0 | 18 | 25 | 0 | 19 | 12 | 7 | 0 | 18 | 0 | 99.5 | 0 | 7 | 0 | 0 | 34 | 0 | 0 |
| COCCOCCOc1cc2ncc3c4ccc(C#N)cc4[nH]c3c2cc1OC | 26 | 85 | 57 | 87 | 72 | 0 | 83 | 63 | 8 | 0 | 19 | 0 | 0 | 12 | 15 | 0 | 39 | 0 | 7 | 99.7 |
| Cc1ccc(C(=O)Nc2ccc(Nc3ccnc4cc(-c5nccs5)ccc34)cc2O)cc1.Cl [GW494702] | 13 | 0 | 0 | 0 | 14 | 0 | 3 | 6 | 4 | 0 | 0 | 0 | 0 | 94.4 | 8 | 39 | 0 | 43 | 0 | 9 |
